{
  "source": "the supplement of paper PMC11628255",
  "about": "“Interference of metal ions on the bioluminescent signal of firefly, Renilla, and NanoLuc luciferases in high-throughput screening assays” (Frontiers in Chemistry, 2024)",
  "test_system": "Renilla luciferase (RLuc)",
  "test": "residual bioluminescent signal relative to negative control without GSH; higher = less interference (more residual luciferase signal)",
  "conditions": "screening conditions buffer",
  "procedure": "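Selected metal salts at 3-4 concentrations tested on purified FLuc, NLuc or RLuc in screening buffer with 0, 0.2 or 2 mM glutathione added; 10 min enzyme pre-incubation at RT, luminescence 10 min after substrate. Signal normalised to negative control without GSH (% N_VALUE); triplicate wells.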",
  "key": {"[1]": {"conditions": "metal salt concentration 1 mM, glutathione 0 mM"}, "[2]": {"conditions": "metal salt concentration 1 mM, glutathione 0.2 mM"}, "[3]": {"conditions": "metal salt concentration 1 mM, glutathione 2 mM"}},
  "note": "± gives the standard deviation of the averaged measurements.",
  "data": [
    {"smiles": "[Cl][Fe]([Cl])[Cl]", "note": "[iron(III) chloride]", "values": [
      {"measurement": "residual bioluminescent signal", "setting": "metal salt concentration 0.005 mM, glutathione 0 mM", "result": "115 ± 9.3", "unit": "%"},
      {"measurement": "residual bioluminescent signal", "setting": "metal salt concentration 0.005 mM, glutathione 0.2 mM", "result": "116 ± 14", "unit": "%"},
      {"measurement": "residual bioluminescent signal", "setting": "metal salt concentration 0.005 mM, glutathione 2 mM", "result": "161 ± 26", "unit": "%"},
      {"measurement": "residual bioluminescent signal", "setting": "metal salt concentration 0.536 mM, glutathione 0 mM", "result": "36.6 ± 8", "unit": "%"},
      {"measurement": "residual bioluminescent signal", "setting": "metal salt concentration 0.536 mM, glutathione 0.2 mM", "result": "53 ± 4.8", "unit": "%"},
      {"measurement": "residual bioluminescent signal", "setting": "metal salt concentration 0.536 mM, glutathione 2 mM", "result": "101 ± 13", "unit": "%"},
      {"measurement": "residual bioluminescent signal", "setting": "[1]", "result": "33.4 ± 2", "unit": "%"},
      {"measurement": "residual bioluminescent signal", "setting": "[2]", "result": "39.3 ± 5.5", "unit": "%"},
      {"measurement": "residual bioluminescent signal", "setting": "[3]", "result": "48.9 ± 13", "unit": "%"},
      {"measurement": "residual bioluminescent signal", "setting": "metal salt concentration 5 mM, glutathione 0 mM", "result": "2.29 ± 1.6", "unit": "%"},
      {"measurement": "residual bioluminescent signal", "setting": "metal salt concentration 5 mM, glutathione 0.2 mM", "result": "0.915 ± 0.4", "unit": "%"},
      {"measurement": "residual bioluminescent signal", "setting": "metal salt concentration 5 mM, glutathione 2 mM", "result": "2.06 ± 1.4", "unit": "%"}
    ]},
    {"smiles": "[Cl][Fe][Cl]", "note": "[iron(II) chloride]", "values": [
      {"measurement": "residual bioluminescent signal", "setting": "metal salt concentration 0.02 mM, glutathione 0 mM", "result": "86.2 ± 14", "unit": "%"},
      {"measurement": "residual bioluminescent signal", "setting": "metal salt concentration 0.02 mM, glutathione 0.2 mM", "result": "91.9 ± 18", "unit": "%"},
      {"measurement": "residual bioluminescent signal", "setting": "metal salt concentration 0.02 mM, glutathione 2 mM", "result": "122 ± 5.5", "unit": "%"},
      {"measurement": "residual bioluminescent signal", "setting": "metal salt concentration 0.118 mM, glutathione 0 mM", "result": "47.6 ± 13", "unit": "%"},
      {"measurement": "residual bioluminescent signal", "setting": "metal salt concentration 0.118 mM, glutathione 0.2 mM", "result": "56.5 ± 11", "unit": "%"},
      {"measurement": "residual bioluminescent signal", "setting": "metal salt concentration 0.118 mM, glutathione 2 mM", "result": "75.7 ± 7.6", "unit": "%"},
      {"measurement": "residual bioluminescent signal", "setting": "metal salt concentration 0.5 mM, glutathione 0 mM", "result": "16.5 ± 3.1", "unit": "%"},
      {"measurement": "residual bioluminescent signal", "setting": "metal salt concentration 0.5 mM, glutathione 0.2 mM", "result": "22.9 ± 4.2", "unit": "%"},
      {"measurement": "residual bioluminescent signal", "setting": "metal salt concentration 0.5 mM, glutathione 2 mM", "result": "31.1 ± 5.1", "unit": "%"},
      {"measurement": "residual bioluminescent signal", "setting": "[1]", "result": "12.3 ± 4.2", "unit": "%"},
      {"measurement": "residual bioluminescent signal", "setting": "[2]", "result": "18.7 ± 10", "unit": "%"},
      {"measurement": "residual bioluminescent signal", "setting": "[3]", "result": "32 ± 11", "unit": "%"}
    ]}
  ]
}
